We go through 14 compounds from the supplement of paper PMC4840960.

One assay deals with E18 rat cortical neuron-glia co-culture. As to the kind of experiment: fiber score / MBP score (myelination specific beyond OL differentiation) (ratio); higher = more myelination-specific MBP alignment. To be noted: 1 µM; treatment time: 8 days (DIV5-DIV13). Summed up:
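Papain-dissociated primary E18 rat cortical co-cultures, plated at 20,000 cells/well on poly-d-lysine/laminin 96-well plates, were exposed to library compounds at 1 or 5 µM in myelination medium between DIV5 and DIV13. Following fixation in 4 % paraformaldehyde, cultures were stained for MBP, Olig2 and DAPI, and four 10X fields per well were analysed in duplicate wells. Values are the ratio of fiber score (continuous MBP fiber length per Olig2+ nucleus) to MBP score (thresholded MBP area × intensity per Olig2+ nucleus).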
On to `COC(=O)C1=C(C)NC(C)=C(C(=O)OC2CCCN(Cc3ccccc3)C2)C1c1cccc([N+](=O)[O-])c1` (centres undefined) [Benidipine], for which the “fiber score / MBP score” value was 0.524.
For `CC(C)Oc1ccc2c(=O)c(-c3ccccc3)coc2c1` [Ipriflavone], the “fiber score / MBP score” value is 0.908.
`Cc1nc(=O)c2cc(CN(C)c3ccc(C(=O)N[C@@H](CCC(=O)O)C(=O)O)s3)ccc2[nH]1` [Raltitrexed]: the “fiber score / MBP score” value worked out at 1.33.
As for `Cc1cn([C@H]2C[C@H](N=[N+]=[N-])[C@@H](CO)O2)c(=O)[nH]c1=O` [Zidovudine], the “fiber score / MBP score” value was found to be 0.929.

Still in this assay, the particulars now being: 5 µM; treatment time: 8 days (DIV5-DIV13).
For `CN1CCCCC1CCN1c2ccccc2Sc2ccc([S+](C)[O-])cc21` (centres undefined) [Mesoridazine], the “fiber score / MBP score” value came out at 0.747.
As to `NC12CC3CC(CC(C3)C1)C2` [Amantadine], the “fiber score / MBP score” value amounted to 0.883.
Consider `CN1CCN(c2c(F)cc3c(=O)c(C(=O)O)cn4c3c2SCC4)CC1` [Rufloxacin], for which the “fiber score / MBP score” value came to 0.68.
Turning to `COc1cc(N)c(Cl)cc1C(=O)NC1CCN(CCCOc2ccc(F)cc2)CC1OC` (centres undefined) [Cisapride], the “fiber score / MBP score” value was 0.515.
On to `COc1ccc(C2CNC(=O)C2)cc1OC1CCCC1` (centres undefined) [Rolipram], for which the “fiber score / MBP score” value came to 0.618.
On to `CCCCN1CCCCC1C(=O)Nc1c(C)cccc1C` (centres undefined) [Bupivacaine], for which the “fiber score / MBP score” value was 0.575.
The same measure, in the same setting: in the case of `O=C(CCCN1CC=C(n2c(=O)[nH]c3ccccc32)CC1)c1ccc(F)cc1` [Droperidol] it was 0.601; in that of `CCCC(CCC)C(=O)O` [Valproic Acid], 0.944; in that of `COc1cc(C[C@@H](CO)[C@H](CO)Cc2ccc(O)c(OC)c2)ccc1O` [Secoisolariciresinol], 0.777.
`C[C@H]1O[C@@H](O[C@H]2[C@@H](O)C[C@H](O[C@H]3[C@@H](O)C[C@H](O[C@H]4CC[C@@]5(C)[C@H](CC[C@@H]6[C@@H]5C[C@@H](O)[C@]5(C)[C@@H](C7=CC(=O)OC7)CC[C@]65O)C4)O[C@@H]3C)O[C@@H]2C)C[C@H](O)[C@@H]1O` [Digoxin]: the “fiber score / MBP score” value stood at 1.46.
